Records with an inconclusive call do not appear. Activity calls are given as the source filed them. Rule for the calls: active = hit-call score of the fitted dose curve at least 0.9, where 1 is the maximum; inconclusive = response in the unintended direction; inactive = score below 0.9.
Tests used:
AR (gene 367) = AR (gene 367) (UniProt P10275); experiment: ACEA_AR_antagonist_80hr: ACEA Biosciences xCELLigence Real-Time Cell Analysis on Androgen Receptor Antagonism for Proliferation (AID 2283787);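 note: 22Rv1 human prostate cancer cells with growth followed by electrical impedance; hits lower the impedance growth signal relative to DMSO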
Chain of AR (gene 367) (P10275 whole entry, looked up): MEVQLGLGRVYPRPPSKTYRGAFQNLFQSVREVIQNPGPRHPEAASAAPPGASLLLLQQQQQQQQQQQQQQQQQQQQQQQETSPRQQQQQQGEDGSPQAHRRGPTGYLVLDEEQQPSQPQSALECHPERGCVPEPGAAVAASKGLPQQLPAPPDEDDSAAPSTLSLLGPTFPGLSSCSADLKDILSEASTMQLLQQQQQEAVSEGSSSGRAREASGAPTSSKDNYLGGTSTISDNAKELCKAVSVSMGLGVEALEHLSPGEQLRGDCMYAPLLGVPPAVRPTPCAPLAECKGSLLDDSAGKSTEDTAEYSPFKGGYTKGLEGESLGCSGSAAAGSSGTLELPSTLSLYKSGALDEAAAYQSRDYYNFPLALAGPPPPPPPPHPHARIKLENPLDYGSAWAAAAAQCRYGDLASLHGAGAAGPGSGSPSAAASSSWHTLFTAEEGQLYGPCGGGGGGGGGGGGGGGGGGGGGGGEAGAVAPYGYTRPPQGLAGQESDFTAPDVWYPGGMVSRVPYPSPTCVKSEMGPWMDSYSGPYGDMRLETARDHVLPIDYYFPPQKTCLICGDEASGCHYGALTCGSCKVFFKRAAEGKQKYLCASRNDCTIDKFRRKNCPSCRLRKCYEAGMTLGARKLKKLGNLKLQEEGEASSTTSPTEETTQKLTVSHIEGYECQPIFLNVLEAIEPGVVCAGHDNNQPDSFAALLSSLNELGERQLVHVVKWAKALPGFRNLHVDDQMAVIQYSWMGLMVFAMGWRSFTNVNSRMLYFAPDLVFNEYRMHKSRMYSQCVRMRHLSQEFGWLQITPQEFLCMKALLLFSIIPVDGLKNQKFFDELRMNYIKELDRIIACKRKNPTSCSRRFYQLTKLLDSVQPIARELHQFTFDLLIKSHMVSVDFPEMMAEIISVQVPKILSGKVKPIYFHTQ
How it was run: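 Growth-kinetic antagonist readout in 22Rv1 cells, taken 80 h after continuous compound exposure. Activity fitted as signal loss relative to DMSO negative control.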

[1] = ATG_M_06_XSP1: Attagene TRANS-FACTORIAL Multi-Species (XSP1) HepG2 Assay for M06 Transcription Factor (Internal Marker) (AID 2283790)
How it was run: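 Transfected HepG2 multi-reporter system treated 24 h in the presence of 3 nM 6-alpha-fluorotestosterone. The M06 internal marker transcript was quantified by RT-PCR with capillary electrophoresis as a background control, and gain of signal was scored versus DMSO.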

[2] = ATG_M_61_XSP1: Attagene TRANS-FACTORIAL Multi-Species (XSP1) HepG2 Assay for M61 Transcription Factor (Internal Marker) (AID 2283797)
How it was run: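 HepG2 cells transiently transfected with multiplexed GAL4-driven reporter units, dosed 24 h with 3 nM 6-alpha-fluorotestosterone present. Reporter mRNA quantified by RT-PCR, 6-FAM labelling, HpaI digestion and capillary electrophoresis; internal-marker background control, gain of signal versus DMSO.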

[3] = target: GAL4 Transcription Factor (Internal Marker), GAL4 (gene 855828) (UniProt P04386); experiment: ATG_GAL4_XSP1: Attagene TRANS-FACTORIAL Multi-Species (XSP1) HepG2 Assay for GAL4 Transcription Factor (Internal Marker) (AID 2283789)
Chain of GAL4 Transcription Factor (Internal Marker), GAL4 (gene 855828) (P04386 whole entry, looked up, the tested form may be a part): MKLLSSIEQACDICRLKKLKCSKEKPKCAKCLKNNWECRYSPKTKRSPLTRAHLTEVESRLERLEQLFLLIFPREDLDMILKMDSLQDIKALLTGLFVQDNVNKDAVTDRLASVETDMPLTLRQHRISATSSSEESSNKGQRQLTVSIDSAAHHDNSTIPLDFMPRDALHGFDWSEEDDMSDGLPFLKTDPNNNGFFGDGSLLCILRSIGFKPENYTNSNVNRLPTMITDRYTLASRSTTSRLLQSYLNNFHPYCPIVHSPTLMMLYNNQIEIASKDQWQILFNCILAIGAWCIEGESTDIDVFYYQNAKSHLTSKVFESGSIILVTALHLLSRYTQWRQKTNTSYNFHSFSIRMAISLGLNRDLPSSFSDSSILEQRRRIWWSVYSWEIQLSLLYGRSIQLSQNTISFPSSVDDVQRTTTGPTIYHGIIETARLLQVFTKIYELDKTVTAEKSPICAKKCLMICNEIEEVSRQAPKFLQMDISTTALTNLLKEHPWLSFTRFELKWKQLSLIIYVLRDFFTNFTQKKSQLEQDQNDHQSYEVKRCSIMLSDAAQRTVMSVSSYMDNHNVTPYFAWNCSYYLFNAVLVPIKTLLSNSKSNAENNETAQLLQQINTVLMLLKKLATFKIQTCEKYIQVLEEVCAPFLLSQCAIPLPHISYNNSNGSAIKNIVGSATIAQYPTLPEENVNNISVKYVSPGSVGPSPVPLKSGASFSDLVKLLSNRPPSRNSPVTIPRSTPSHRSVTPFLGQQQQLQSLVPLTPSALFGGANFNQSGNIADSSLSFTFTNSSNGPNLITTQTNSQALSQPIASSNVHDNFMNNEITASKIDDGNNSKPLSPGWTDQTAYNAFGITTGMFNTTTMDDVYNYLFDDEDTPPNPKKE
How it was run: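 HepG2 cells transiently transfected with multiplexed GAL4-UAS reporter units were exposed for 24 h with 3 nM 6-alpha-fluorotestosterone present. Reporter mRNA was quantified by RT-PCR, FAM labelling, HpaI digestion and capillary electrophoresis; background-control readout, gain-of-signal versus DMSO.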

[4] = ATG_M_19_XSP1: Attagene TRANS-FACTORIAL Multi-Species (XSP1) HepG2 Assay for M19 Transcription Factor (Internal Marker) (AID 2283798)
How it was run: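 HepG2 cells transiently transfected with multiplexed GAL4-UAS reporter units, dosed 24 h with 3 nM 6-alpha-fluorotestosterone present for partial AR stimulation. Reporter mRNA measured by RT-PCR with capillary electrophoresis; gain-of-signal fitted relative to DMSO.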

[5] = ATG_M_32_XSP1: Attagene TRANS-FACTORIAL Multi-Species (XSP1) HepG2 Assay for M32 Transcription Factor (Internal Marker) (AID 2283799)
Experimental: ATG_XSP1_multi-species_TRANS is a cell-based, multiplexed assay created by modifying the existing Attagene TRANS-FACTORIAL system to include a panel of nuclear receptors from some or all the following species: human (Homo sapiens), mouse (Mus musculus), frog (Xenopus laevis), zebrafish (Danio rerio), chicken (Gallus gallus), and turtle (Chrysemys picta). The ECOTOX-FACTORIAL format uses HepG2, a human liver cell line, with measurements taken at 24 hours after chemical dosing in a 24-well plate. Xsp1 included 3 nM 6-alpha-fluorotestosterone to partially stimulate the androgen receptor.ATG_M_32_XSP1 is one of 29 assay components measured or calculated from the ATG_XSP1_multi-species_TRANS assay. It is designed to make measurements of mRNA induction, a form of inducible reporter, as detected with fluorescence intensity signals by Reverse transcription polymerase chain reaction (RT-PCR) and Capillary electrophoresis technology.This assay endpoint, ATG_M_32_XSP1, was analyzed in the positive analysis fitting direction relative to DMSO as the negative control and baseline of activity. Using a type of inducible reporter, measures of mRNA for gain-of-signal activity can be used to understand the background control at the transcription factor-level as they relate to the gene. Furthermore, this assay endpoint can be referred to as a secondary readout, because this assay has produced multiple assay endpoints where this one serves a background control function. To generalize the intended target to other relatable targets, this assay endpoint is annotated to the background measurement intended target family, where the subfamily is internal marker.
(§1) Human liver HepG2 cells are transiently transfected with multiple reporter transcription units (MRTUs) in 6-well plates using FuGene 6 reagent (Roche; 3 ml FuGene/1 mg DNA). The MRTU constructs are regulated by a cis-regulating element (promoter). […] A major difference between the CIS and TRANS system is that in CIS activities of endogenous TFs are measured, whereas the TRANS assay evaluates changes in activities of exogenous, chimeric NR-Gal4 proteins. […] At the end of 24 hour incubation, total RNA was isolated using TriZol reagent (Invitrogen). The isolated RNA is then reverse-transcribed using oligo(dT) primer and Mo-MLV reverse transcriptase (Invitrogen) with DNAse I (Ambion) treatment for 30 min. […] The fragments were purified using Qiaquick PCR columns (Qiagen), analyzed on an ABI 3130xL genetic analyzer (Applied Biosystems) with peak positions identified by using a set of X-rhodamine (ROX)-labeled MapMarker1000 molecular weight standards (BioVentures). […]

[6] = target: Peroxisome proliferator-activated receptor gamma (Homo sapiens) (UniProt P37231); experiment: ATG_hPPARg_XSP1: Attagene TRANS-FACTORIAL Multi-Species (XSP1) HepG2 Assay for human Peroxisome Proliferator-activated Receptor gamma (PPARg) (AID 2283800)
Chain of Peroxisome proliferator-activated receptor gamma (Homo sapiens) (P37231 whole entry, looked up): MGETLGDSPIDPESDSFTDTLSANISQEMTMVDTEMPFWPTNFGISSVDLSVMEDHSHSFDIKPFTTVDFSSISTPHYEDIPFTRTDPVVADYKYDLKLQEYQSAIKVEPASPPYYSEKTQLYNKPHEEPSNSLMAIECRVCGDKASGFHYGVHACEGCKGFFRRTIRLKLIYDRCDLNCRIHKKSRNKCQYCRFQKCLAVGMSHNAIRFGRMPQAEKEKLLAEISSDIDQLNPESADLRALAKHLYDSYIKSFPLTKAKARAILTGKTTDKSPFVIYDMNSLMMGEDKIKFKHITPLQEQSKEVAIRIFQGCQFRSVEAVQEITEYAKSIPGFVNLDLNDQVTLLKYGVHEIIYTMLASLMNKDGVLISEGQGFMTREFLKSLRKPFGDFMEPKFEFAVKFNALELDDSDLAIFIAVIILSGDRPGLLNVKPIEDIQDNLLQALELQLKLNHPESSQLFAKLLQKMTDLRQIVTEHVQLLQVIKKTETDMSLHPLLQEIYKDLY
Experimental: ATG_XSP1_multi-species_TRANS is a cell-based, multiplexed assay created by modifying the existing Attagene TRANS-FACTORIAL system to include a panel of nuclear receptors from some or all the following species: human (Homo sapiens), mouse (Mus musculus), frog (Xenopus laevis), zebrafish (Danio rerio), chicken (Gallus gallus), and turtle (Chrysemys picta). The ECOTOX-FACTORIAL format uses HepG2, a human liver cell line, with measurements taken at 24 hours after chemical dosing in a 24-well plate. Xsp1 included 3 nM 6-alpha-fluorotestosterone to partially stimulate the androgen receptor.ATG_hPPARg_XSP1 is one of 29 assay components measured or calculated from the ATG_XSP1_multi-species_TRANS assay. It is designed to make measurements of mRNA induction, a form of inducible reporter, as detected with fluorescence intensity signals by Reverse transcription polymerase chain reaction (RT-PCR) and Capillary electrophoresis technology.The assay endpoint ATG_hPPARg_XSP1 was analyzed in the positive analysis fitting direction relative to DMSO as the negative control and baseline of activity. Using a type of inducible reporter, measures of mRNA for gain-of-signal activity can be used to understand the reporter gene at the transcription factor-level as they relate to the gene PPARg. Furthermore, this assay endpoint can be referred to as a primary readout, because this assay has produced multiple assay endpoints where this one serves a reporter gene function. To generalize the intended target to other relatable targets, this assay endpoint is annotated to the nuclear receptor intended target family, where the subfamily is non-steroidal.
as §1

[7] = tested on: zebrafish Peroxisome Proliferator-activated Receptor gamma (PPARg), gene 557037; experiment: ATG_zfPPARg_XSP1: Attagene TRANS-FACTORIAL Multi-Species (XSP1) HepG2 Assay for zebrafish Peroxisome Proliferator-activated Receptor gamma (PPARg) (AID 2283801)
How it was run: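 HepG2 cells transiently transfected with GAL4-UAS reporter units including a zebrafish PPARg–GAL4 chimera, dosed 24 h with 3 nM 6-alpha-fluorotestosterone present. Reporter mRNA quantified by RT-PCR, FAM labelling, HpaI digestion and capillary electrophoresis; induction versus DMSO.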

[8] = target: mouse Peroxisome Proliferator-activated Receptor gamma (PPARg), Pparg (gene 19016) (UniProt P37238); experiment: ATG_mPPARg_XSP1: Attagene TRANS-FACTORIAL Multi-Species (XSP1) HepG2 Assay for mouse Peroxisome Proliferator-activated Receptor gamma (PPARg) (AID 2283802)
Chain of mouse Peroxisome Proliferator-activated Receptor gamma (PPARg), Pparg (gene 19016) (P37238 whole entry, looked up, the tested form may be a part): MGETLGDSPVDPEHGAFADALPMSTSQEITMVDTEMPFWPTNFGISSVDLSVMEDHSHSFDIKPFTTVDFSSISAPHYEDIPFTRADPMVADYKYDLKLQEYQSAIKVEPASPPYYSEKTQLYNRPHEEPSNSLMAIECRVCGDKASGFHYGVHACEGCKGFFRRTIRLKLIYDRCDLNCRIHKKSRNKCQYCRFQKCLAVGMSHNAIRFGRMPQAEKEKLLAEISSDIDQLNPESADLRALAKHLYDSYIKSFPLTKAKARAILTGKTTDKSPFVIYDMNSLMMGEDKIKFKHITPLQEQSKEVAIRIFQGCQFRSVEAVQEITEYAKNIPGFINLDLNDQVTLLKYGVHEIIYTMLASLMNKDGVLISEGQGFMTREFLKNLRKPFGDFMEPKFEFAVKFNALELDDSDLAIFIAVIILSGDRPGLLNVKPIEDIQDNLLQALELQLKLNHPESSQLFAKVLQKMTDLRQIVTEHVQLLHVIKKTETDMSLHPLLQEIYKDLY
How it was run: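 HepG2 cells transiently transfected with GAL4-UAS reporter units driven by mouse PPARg–GAL4 chimera; 3 nM 6-alpha-fluorotestosterone present. After 24 h dosing, reporter mRNA quantified by RT-PCR, fluorescent labelling and capillary electrophoresis; gain of signal versus DMSO.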

[9] = target: Estrogen receptor beta (Homo sapiens) (UniProt Q92731); experiment: ATG_hERb_XSP1: Attagene TRANS-FACTORIAL Multi-Species (XSP1) HepG2 Assay for human Estrogen Receptor (ESR2) (AID 2283788)
Chain of Estrogen receptor beta (Homo sapiens) (Q92731 whole entry, looked up, the tested form may be a part): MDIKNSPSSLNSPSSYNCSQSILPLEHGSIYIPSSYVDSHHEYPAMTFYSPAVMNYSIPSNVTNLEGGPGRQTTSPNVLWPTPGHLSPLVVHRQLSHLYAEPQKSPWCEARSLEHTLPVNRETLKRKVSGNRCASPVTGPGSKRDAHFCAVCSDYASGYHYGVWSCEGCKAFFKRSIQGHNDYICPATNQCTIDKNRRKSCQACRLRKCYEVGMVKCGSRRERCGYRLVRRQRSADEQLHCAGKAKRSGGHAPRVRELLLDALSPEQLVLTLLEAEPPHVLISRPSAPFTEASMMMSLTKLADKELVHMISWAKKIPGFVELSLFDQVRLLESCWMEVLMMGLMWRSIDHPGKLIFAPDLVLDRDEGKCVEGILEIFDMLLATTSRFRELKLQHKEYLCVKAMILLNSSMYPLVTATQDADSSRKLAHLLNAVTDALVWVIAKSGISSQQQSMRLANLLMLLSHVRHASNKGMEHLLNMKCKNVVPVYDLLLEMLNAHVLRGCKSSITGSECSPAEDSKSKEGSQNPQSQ
How it was run: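 Measured endpoint is transcriptional gain of signal from a GAL4-UAS reporter controlled by chimeric ERβ in HepG2 liver cells. Exposure lasts 24 h alongside 3 nM 6-alpha-fluorotestosterone, with DMSO as negative control.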

## CCOP(=O)(NC(C)C)Oc1ccc(SC)c(C)c1 (centres undefined)
AR (gene 367)
  AC50: 40.5 µM (active)

## CC(C)=CC1C(C(=O)OCN2C(=O)C3=C(CCCC3)C2=O)C1(C)C (centres undefined)
AR (gene 367)
  AC50: 69.8 µM (active)

## CC(COc1ccc(Oc2ccccc2)cc1)Oc1ccccn1 (centres undefined)
AR (gene 367)
  AC50: 66.3 µM (active)

## Nc1c(Cl)cc([N+](=O)[O-])cc1Cl
AR (gene 367)
  AC50: 50 µM (active)

## COP(=O)(OC)OC(Br)C(Cl)(Cl)Br (centres undefined)
AR (gene 367)
  AC50: 69.5 µM (active)

## COc1ccc(C(=CC(=O)N2CCOCC2)c2ccc(Cl)cc2)cc1OC
AR (gene 367)
  AC50: 15.8 µM (active)

## CCc1cccc(CC)c1N(COC)C(=O)CCl
AR (gene 367)
  AC50: 63.9 µM (active)

## COP(=O)(OC)SCn1c(=O)oc2cc(Cl)cnc21
AR (gene 367)
  AC50: 21.7 µM (active)

## C#CC(C)(C)NC(=O)c1cc(Cl)cc(Cl)c1
[1]
  outcome: inactive
[2]
  outcome: inactive

## CCOC(=O)COc1cc(-c2nn(C)c(OC(F)F)c2Cl)c(F)cc1Cl
AR (gene 367)
  AC50: 28.1 µM (active)

## CCCOCC(=Nc1ccc(Cl)cc1C(F)(F)F)n1ccnc1
[3]
  outcome: inactive
[4]
  outcome: inactive
[5]
  outcome: inactive
[6]
  AC50: 0.985 µM (active)
[7]
  outcome: inactive
[8]
  AC50: 0.674 µM (active)

## CNC(=O)ON=C(SC)C(=O)N(C)C
AR (gene 367)
  outcome: inactive

## CCOP(=S)(OCC)Oc1ccc2c(C)c(Cl)c(=O)oc2c1
[9]
  outcome: inactive
[1]
  outcome: inactive
[2]
  outcome: inactive
[4]
  outcome: inactive
[5]
  outcome: inactive
[6]
  AC50: 11.4 µM (active)
[8]
  AC50: 26.7 µM (active)

## C=C(C)[C@H]1Cc2c(ccc3c2O[C@@H]2COc4cc(OC)c(OC)cc4[C@@H]2C3=O)O1
AR (gene 367)
  AC50: 1.54 µM (active)

## CCC(=O)Nc1ccc(Cl)c(Cl)c1
AR (gene 367)
  AC50: 20 µM (active)

## N#CSCSC#N
AR (gene 367)
  AC50: 11.7 µM (active)

## CCCCOC(=O)c1ccccc1C(=O)O
AR (gene 367)
  outcome: inactive

Reference: PubChem BioAssay (EPA / NIEHS)
